Measured values from PubChem BioAssay AID1159580 (chemical genetic matrix, 2015).
Screen size: about 5,500 compounds; about 2,000 (36%) were called active. Another 18% or so got no clear call; they are omitted. Rule as the data show it: active = normalized growth mostly below about 0.91 (no sharp cut-off); inconclusive = no clear call, values can overlap the other calls; inactive = mostly above about 0.92. Some of the results follow.

Assay: chemical genetic growth profiling, strain panel (AID 1159580);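 also: tested at 20 µM; growth read once vehicle control cultures reached saturation at 30 °C; 1 = growth at the plate median or of vehicle wells; lower values mean less growth of the strain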
Conditions: growth OD
[1] = S. cerevisiae deletion strains, locus YAL013W, strain DEP1, stronger effect = lower value
[2] = S. cerevisiae deletion strains, locus YGR078C, strain PAC10, stronger effect = lower value
[3] = S. cerevisiae deletion strains, locus YMR263W, strain SAP30, stronger effect = lower value
[4] = S. cerevisiae deletion strains, locus YNL322C, strain KRE1, stronger effect = lower value
[5] = S. cerevisiae deletion strains, locus YPL055C, strain LGE1, stronger effect = lower value
[6] = S. cerevisiae deletion strains, locus YPL241C, strain CIN2, stronger effect = lower value
[7] = S. cerevisiae deletion strains, locus YHR030C, strain SLT2, stronger effect = lower value

Measured: normalized growth

O=C(O)[C@@H]1C[C@@H](C(=O)O)N1
inactive: [1] 1.02 | S. cerevisiae deletion strains, locus YAL040C, strain CLN3, stronger effect = lower value 1.08 | S. cerevisiae deletion strains, locus YCL061C, strain MRC1 (second series), stronger effect = lower value 1 | S. cerevisiae deletion strains, locus YER002W, strain NOP16, stronger effect = lower value 1 | [2] 1.01 | S. cerevisiae deletion strains, locus YGR229C, strain SMI1, stronger effect = lower value 0.986 | [3] 0.997 | S. cerevisiae deletion strains, locus YNL175C, strain NOP13, stronger effect = lower value 1 | S. cerevisiae deletion strains, locus YNL197C, strain WHI3, stronger effect = lower value 1.02 | S. cerevisiae deletion strains, locus YNL224C, strain SQS1, stronger effect = lower value 0.978 | [4] 0.986 | S. cerevisiae deletion strains, locus YOR083W, strain WHI5 (second series), stronger effect = lower value 1.03 | [5] 1.02 | [6] 0.992

CSc1sc(C#N)c2c1C(O)CCC2 (configuration not stated)
inactive: [1] 0.988 | S. cerevisiae deletion strains, locus YBR229C, strain ROT2, stronger effect = lower value 0.973 | S. cerevisiae deletion strains, locus YDL101C, strain DUN1, stronger effect = lower value 0.977 | S. cerevisiae deletion strains, locus YDR150W, strain NUM1, stronger effect = lower value 0.948 | S. cerevisiae deletion strains, locus YEL061C, strain CIN8, stronger effect = lower value 0.993 | [2] 0.983 | [7] 0.931 | S. cerevisiae deletion strains, locus YHR087W, strain rtc3, stronger effect = lower value 0.968 | S. cerevisiae deletion strains, locus YJR043C, strain POL32, stronger effect = lower value 0.961 | S. cerevisiae deletion strains, locus YJR075W, strain HOC1, stronger effect = lower value 0.96 | S. cerevisiae deletion strains, locus YKL190W, strain CNB1, stronger effect = lower value 0.992 | S. cerevisiae deletion strains, locus YLR039C, strain RIC1, stronger effect = lower value 1.01 | S. cerevisiae deletion strains, locus YLR058C, strain SHM2 (second series), stronger effect = lower value 0.982 | S. cerevisiae deletion strains, locus YLR085C, strain ARP6, stronger effect = lower value 1.03 | S. cerevisiae deletion strains, locus YLR262C, strain YPT6, stronger effect = lower value 1.01 | S. cerevisiae deletion strains, locus YML094W, strain GIM5, stronger effect = lower value 1 | S. cerevisiae deletion strains, locus YMR219W, strain ESC1, stronger effect = lower value 0.985 | [3] 0.95 | S. cerevisiae deletion strains, locus YNL128W, strain TEP1, stronger effect = lower value 0.975 | S. cerevisiae deletion strains, locus YNL153C, strain GIM3, stronger effect = lower value 0.976 | S. cerevisiae deletion strains, locus YNL298W, strain CLA4 (second series), stronger effect = lower value 0.964 | [4] 1 | S. cerevisiae deletion strains, locus YNR030W, strain Alg12, stronger effect = lower value 0.974 | S. cerevisiae deletion strains, locus YOL006C, strain TOP1, stronger effect = lower value 0.959 | [5] 0.902 | [6] 0.982 | S. cerevisiae deletion strains, locus YPR135W, strain CTF4, stronger effect = lower value 0.94 | S. cerevisiae strains, strain wild type, stronger effect = lower value 0.984

CC(C)(C)NC[C@H](O)c1ccc(O)c(CO)c1
inactive: S. cerevisiae deletion strains, locus YAL021C, strain ccr4, stronger effect = lower value 1.02 | S. cerevisiae deletion strains, locus YAL026C, strain drs2, stronger effect = lower value 1.03 | S. cerevisiae deletion strains, locus YAL030W, strain snc1, stronger effect = lower value 1.02 | S. cerevisiae deletion strains, locus YBL061C, strain skt5, stronger effect = lower value 1.01 | S. cerevisiae deletion strains, locus YBR009C, strain hhf1, stronger effect = lower value 1.03 | S. cerevisiae deletion strains, locus YBR023C, strain chs3, stronger effect = lower value 1.02 | S. cerevisiae deletion strains, locus YBR171W, strain sec66, stronger effect = lower value 1.04 | S. cerevisiae deletion strains, locus YBR231C, strain swc5, stronger effect = lower value 1.03 | S. cerevisiae deletion strains, locus YBR279W, strain paf1, stronger effect = lower value 1.02 | S. cerevisiae deletion strains, locus YCL011C, strain gbp2, stronger effect = lower value 1.02 | S. cerevisiae deletion strains, locus YCL016C, strain dcc1, stronger effect = lower value 1.02 | S. cerevisiae deletion strains, locus YCL061C, strain MRC1, stronger effect = lower value 1.01 | S. cerevisiae deletion strains, locus YCL069W, strain vba3, stronger effect = lower value 1.02 | S. cerevisiae deletion strains, locus YCR088W, strain abp1, stronger effect = lower value 1.02 | S. cerevisiae deletion strains, locus YDL005C, strain med2, stronger effect = lower value 1.02 | S. cerevisiae deletion strains, locus YDL040C, strain nat1, stronger effect = lower value 1.02 | S. cerevisiae deletion strains, locus YDR001C, strain nth1, stronger effect = lower value 1.01 | S. cerevisiae deletion strains, locus YDR069C, strain doa4, stronger effect = lower value 1.04 | S. cerevisiae deletion strains, locus YDR137W, strain rgp1, stronger effect = lower value 1.06 | S. cerevisiae deletion strains, locus YDR159W, strain sac3, stronger effect = lower value 1.04 | S. cerevisiae deletion strains, locus YDR195W, strain ref2 1.02 | S. cerevisiae deletion strains, locus YDR297W, strain sur2, stronger effect = lower value 1.05 | S. cerevisiae deletion strains, locus YDR334W, strain swr1, stronger effect = lower value 1.02 | S. cerevisiae deletion strains, locus YDR335W, strain msn5, stronger effect = lower value 1.01 | S. cerevisiae deletion strains, locus YDR392W, strain spt3, stronger effect = lower value 0.992 | S. cerevisiae deletion strains, locus YEL003W, strain gim4, stronger effect = lower value 1.01 | S. cerevisiae deletion strains, locus YEL037C, strain rad23, stronger effect = lower value 1 | S. cerevisiae deletion strains, locus YEL061C, strain CIN8 (second series), stronger effect = lower value 1.01 | S. cerevisiae deletion strains, locus YER015W, strain faa2, stronger effect = lower value 1.02 | S. cerevisiae deletion strains, locus YER016W, strain bim1, stronger effect = lower value 1.03 | S. cerevisiae deletion strains, locus YER111C, strain swi4, stronger effect = lower value 1.02 | S. cerevisiae deletion strains, locus YER155C, strain BEM2 (second series), stronger effect = lower value 1.03 | S. cerevisiae deletion strains, locus YFR010W, strain ubp6, stronger effect = lower value 1.02 | S. cerevisiae deletion strains, locus YGL167C, strain pmr1, stronger effect = lower value 1.01 | S. cerevisiae deletion strains, locus YGL173C, strain kem1, stronger effect = lower value 1.03 | S. cerevisiae deletion strains, locus YGL227W, strain vid30, stronger effect = lower value 1.01 | S. cerevisiae deletion strains, locus YGL240W, strain doc1, stronger effect = lower value 1.02 | S. cerevisiae deletion strains, locus YGL253W, strain hxk2, stronger effect = lower value 1.01 | S. cerevisiae deletion strains, locus YHR013C, strain ard1, stronger effect = lower value 1.04 | S. cerevisiae deletion strains, locus YHR027C, strain rpn1, stronger effect = lower value 1.02 | [7] 0.999 | S. cerevisiae deletion strains, locus YHR079C, strain IRE1, stronger effect = lower value 0.97 | S. cerevisiae deletion strains, locus YHR142W, strain chs7, stronger effect = lower value 1.01 | S. cerevisiae deletion strains, locus YJL092W, strain hpr5, stronger effect = lower value 1.02 | S. cerevisiae deletion strains, locus YJL095W, strain BCK1 (second series), stronger effect = lower value 1.01 | S. cerevisiae deletion strains, locus YJL095W, strain BCK1, stronger effect = lower value 0.966 | S. cerevisiae deletion strains, locus YJL115W, strain asf1, stronger effect = lower value 1.02 | S. cerevisiae deletion strains, locus YJL129C, strain trk1, stronger effect = lower value 1.03 | S. cerevisiae deletion strains, locus YJL154C, strain vps35, stronger effect = lower value 1.02 | S. cerevisiae deletion strains, locus YJL164C, strain tpk1, stronger effect = lower value 1.02 | S. cerevisiae deletion strains, locus YJL166W, strain qcr8, stronger effect = lower value 1.02 | S. cerevisiae deletion strains, locus YJL187C, strain SWE1, stronger effect = lower value 1.02 | S. cerevisiae deletion strains, locus YJR066W, strain TOR1, stronger effect = lower value 0.955 | S. cerevisiae deletion strains, locus YKL160W, strain elf1, stronger effect = lower value 1.02 | S. cerevisiae deletion strains, locus YKR026C, strain gcn3, stronger effect = lower value 1.01 | S. cerevisiae deletion strains, locus YKR091W, strain srl3, stronger effect = lower value 1.02 | S. cerevisiae deletion strains, locus YLL001W, strain dnm1, stronger effect = lower value 1.03 | S. cerevisiae deletion strains, locus YLL026W, stronger effect = lower value 1.03 | S. cerevisiae deletion strains, locus YLL041C, strain sdh2, stronger effect = lower value 1.02 | S. cerevisiae deletion strains, locus YLR027C, strain aat2, stronger effect = lower value 1.02 | S. cerevisiae deletion strains, locus YLR113W, strain HOG1, stronger effect = lower value 0.976 | S. cerevisiae deletion strains, locus YLR221C, strain rsa3, stronger effect = lower value 1.02 | S. cerevisiae deletion strains, locus YLR258W, strain gsy2, stronger effect = lower value 1.03 | S. cerevisiae deletion strains, locus YLR262C, strain YPT6 (second series), stronger effect = lower value 1.03 | S. cerevisiae deletion strains, locus YLR320W, strain mms22, stronger effect = lower value 1.02 | S. cerevisiae deletion strains, locus YLR342W, strain FKS1, stronger effect = lower value 1.03 | S. cerevisiae deletion strains, locus YLR357W, strain rsc2, stronger effect = lower value 1.06 | S. cerevisiae deletion strains, locus YLR370C, strain arc18, stronger effect = lower value 1.02 | S. cerevisiae deletion strains, locus YLR384C, strain iki3, stronger effect = lower value 1.02 | S. cerevisiae deletion strains, locus YML120C, strain ndi1, stronger effect = lower value 1.01 | S. cerevisiae deletion strains, locus YMR058W, strain fet3, stronger effect = lower value 1.02 | S. cerevisiae deletion strains, locus YMR125W, strain sto1, stronger effect = lower value 1.03 | S. cerevisiae deletion strains, locus YMR129W, stronger effect = lower value 1 | S. cerevisiae deletion strains, locus YMR205C, strain PFK2, stronger effect = lower value 1.02 | S. cerevisiae deletion strains, locus YMR231W, strain pep5, stronger effect = lower value 1.03 | S. cerevisiae deletion strains, locus YNL071W, strain lat1, stronger effect = lower value 1.02 | S. cerevisiae deletion strains, locus YNL183C, strain NPR1, stronger effect = lower value 0.912 | S. cerevisiae deletion strains, locus YNL209W, strain ssb2, stronger effect = lower value 1.02 | S. cerevisiae deletion strains, locus YNL248C, strain rpa49, stronger effect = lower value 1.01 | S. cerevisiae deletion strains, locus YNL322C, strain KRE1 (second series), stronger effect = lower value 1.01 | S. cerevisiae deletion strains, locus YNR049C, strain mso1, stronger effect = lower value 1.02 | S. cerevisiae deletion strains, locus YOR001W, strain rrp6, stronger effect = lower value 1.02 | S. cerevisiae deletion strains, locus YOR070C, strain gyp1, stronger effect = lower value 1.01 | S. cerevisiae deletion strains, locus YOR080W, strain dia2, stronger effect = lower value 1.02 | S. cerevisiae deletion strains, locus YOR083W, strain WHI5, stronger effect = lower value 1.01 | S. cerevisiae deletion strains, locus YOR106W, strain vam3, stronger effect = lower value 1.02 | S. cerevisiae deletion strains, locus YOR231W, strain MKK1, stronger effect = lower value 0.973 | S. cerevisiae deletion strains, locus YOR265W, strain rbl2, stronger effect = lower value 1.01 | S. cerevisiae deletion strains, locus YOR270C, strain vph1, stronger effect = lower value 1.07 | S. cerevisiae deletion strains, locus YOR290C, strain snf2, stronger effect = lower value 1.03 | S. cerevisiae deletion strains, locus YPL051W, strain arl3, stronger effect = lower value 1.02 | S. cerevisiae deletion strains, locus YPL078C, strain atp4, stronger effect = lower value 1.02 | S. cerevisiae deletion strains, locus YPL106C, strain sse1, stronger effect = lower value 1.03 | S. cerevisiae deletion strains, locus YPL240C, strain hsp82, stronger effect = lower value 1.02 | S. cerevisiae deletion strains, locus YPL256C, strain CLN2, stronger effect = lower value 0.971
